Several values for one entry are separate records, joined by “and”; a condition that tells them apart may be missing. Identical values can stand only once. Results filed as inconclusive are left out. Activity calls are given as the source filed them. How the source made its calls: active means hit-call score of the fitted dose curve at least 0.9, where 1 is the maximum; inconclusive means response in the unintended direction; inactive means score below 0.9.
molecular target: human Phosphatase and Tensin Homolog (PTEN), PTEN (gene 5728) (UniProt P60484); assay: NVS_ENZ_hPTEN: NovaScreen (NVS) Enzymatic Assay for human Phosphatase and Tensin Homolog (PTEN) (AID 2283203)
Procedure: NVS_ENZ_hPTEN is a biochemical, single-readout assay that uses extracted gene-proteins in a cell-free assay. Measurements were taken 1 hour after chemical dosing in a 384-well plate.NVS_ENZ_hPTEN is one of one assay component(s) measured or calculated from the NVS_ENZ_hPTEN assay. It is designed to make measurements of enzyme activity, a form of enzyme reporter, as detected with fluorescence intensity signals by Fluorescence and electrophoretic mobility shift technology.Data from the assay component NVS_ENZ_hPTEN was analyzed into 1 assay endpoint. This assay endpoint, NVS_ENZ_hPTEN, was analyzed in the positive analysis fitting direction relative to DMSO as the negative control and baseline of activity. Using a type of enzyme reporter, loss-of-signal activity can be used to understand changes in the enzymatic activity as they relate to the gene PTEN. Furthermore, this assay endpoint can be referred to as a primary readout, because this assay has produced multiple assay endpoints where this one serves a enzymatic activity function. To generalize the intended target to other relatable targets, this assay endpoint is annotated to the phosphatase intended target family, where the subfamily is dual-specific phosphatase.
Binding assays used specific radioligands (tritiated, iodinated) with non-radioactive competitive displacement ligands in agonist or antagonist protocols (as indicated) and various reference compounds and inhibitors to titrate specific binding to receptors and transporters. Most enzyme assays (CYPs, kinases, phosphatases, proteases, HDACs) used recombinant protein and specific substrates (fluorescence mostly, some colorimetric and radioactive) and inhibitors, followed by a biochemical separation of substrate and product. All assays for the biochemical HTS were initially run in duplicate at a single concentration (10 uM for CYP450 assays and 25 uM for all others). […] Each assay was run with positive and negative controls, and concurrent controls on every plate. The follow-up (secondary) screen tested active chemical-pairs in concentration series, as well as a few additional assays not tested in the primary screen, some selected negative inactives, and several cases re-run in the concentration series for confirmatory purposes.

Chain of human Phosphatase and Tensin Homolog (PTEN), PTEN (gene 5728) (P60484 whole entry, looked up): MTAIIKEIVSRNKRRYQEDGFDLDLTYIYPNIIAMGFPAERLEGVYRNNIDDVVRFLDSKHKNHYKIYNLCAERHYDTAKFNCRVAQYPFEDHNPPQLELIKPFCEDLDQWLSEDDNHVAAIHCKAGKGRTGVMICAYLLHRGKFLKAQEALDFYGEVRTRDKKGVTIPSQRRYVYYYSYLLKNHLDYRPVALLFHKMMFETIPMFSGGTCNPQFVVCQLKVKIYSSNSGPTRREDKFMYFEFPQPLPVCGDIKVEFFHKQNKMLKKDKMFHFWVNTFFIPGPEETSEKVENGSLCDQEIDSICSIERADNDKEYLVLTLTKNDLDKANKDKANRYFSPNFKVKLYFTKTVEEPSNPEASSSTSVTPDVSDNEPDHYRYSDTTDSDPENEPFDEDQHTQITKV

Row | Structure (SMILES) | outcome | AC50
1 | O=C(O)C(F)(F)C(F)(F)C(F)(F)C(F)(F)C(F)(F)C(F)(F)C(F)(F)F | inactive | –
2 | N#Cc1c(Cl)c(Cl)c(Cl)c(C#N)c1Cl | inactive | –
3 | CC(C)(C)C(O)C(Oc1ccc(Cl)cc1)n1cncn1 (stereo not given) | inactive | –
4 | CCS(=O)(=O)c1cccnc1S(=O)(=O)NC(=O)Nc1nc(OC)cc(OC)n1 | inactive | –
5 | [2H]C1([2H])[n+]2ccccc2-c2cccc[n+]2C1([2H])[2H] | – | 2.29 nM (active)
6 | O=S(=O)(O)C(F)(F)C(F)(F)C(F)(F)C(F)(F)C(F)(F)C(F)(F)C(F)(F)C(F)(F)F | – | 7.35 µM (active) and 26.9 µM (active)
7 | ClC1C(Cl)C(Cl)C(Cl)C(Cl)C1Cl (stereo not given) | inactive | –

molecular target: Tyrosine-protein phosphatase non-receptor type 12 (Homo sapiens) (UniProt Q05209); assay: NVS_ENZ_hPTPN12: NovaScreen (NVS) Enzymatic Assay for human Protein Tyrosine Phosphatase Non-receptor Type 12 (PTPN12) (AID 2283204)
Summary of the method: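 Single-concentration duplicates (25 uM) preceded singleton concentration-response up to 50 uM for chemicals passing threshold. Cell-free recombinant PTPN12 activity was read 1.33 h after dosing via fluorescence after mobility-shift separation; loss of signal versus DMSO.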

Chain of Tyrosine-protein phosphatase non-receptor type 12 (Homo sapiens) (Q05209 whole entry, looked up): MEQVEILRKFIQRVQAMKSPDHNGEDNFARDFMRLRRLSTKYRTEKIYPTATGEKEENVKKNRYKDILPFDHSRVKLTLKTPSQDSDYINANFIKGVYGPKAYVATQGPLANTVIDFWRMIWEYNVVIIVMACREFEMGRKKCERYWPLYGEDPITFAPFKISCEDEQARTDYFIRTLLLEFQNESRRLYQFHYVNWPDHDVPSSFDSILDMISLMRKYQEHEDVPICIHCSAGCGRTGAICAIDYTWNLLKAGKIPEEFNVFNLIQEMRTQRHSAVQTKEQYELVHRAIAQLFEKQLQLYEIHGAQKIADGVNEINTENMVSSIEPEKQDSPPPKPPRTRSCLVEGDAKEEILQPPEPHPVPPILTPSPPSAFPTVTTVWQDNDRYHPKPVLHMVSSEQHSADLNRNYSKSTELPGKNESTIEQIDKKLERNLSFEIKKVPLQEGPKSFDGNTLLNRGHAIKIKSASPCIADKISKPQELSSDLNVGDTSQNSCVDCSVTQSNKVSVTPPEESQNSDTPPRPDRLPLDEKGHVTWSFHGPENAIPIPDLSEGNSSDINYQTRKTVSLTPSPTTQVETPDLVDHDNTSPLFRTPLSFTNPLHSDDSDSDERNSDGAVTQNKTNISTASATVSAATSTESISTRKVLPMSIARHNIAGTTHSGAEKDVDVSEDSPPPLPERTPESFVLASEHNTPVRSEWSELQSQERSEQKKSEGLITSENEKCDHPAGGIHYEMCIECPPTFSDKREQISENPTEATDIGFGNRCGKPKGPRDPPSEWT

Row | Structure (SMILES) | outcome | AC50
8 | Oc1cc(Cl)ccc1Oc1ccc(Cl)cc1Cl | inactive | –
9 | O=C(O)C(F)(F)C(F)(F)C(F)(F)C(F)(F)C(F)(F)C(F)(F)C(F)(F)F | inactive | –
10 | CC(C)(C)C(O)C(Oc1ccc(Cl)cc1)n1cncn1 (stereo not given) | inactive | –
11 | O=S(=O)(O)C(F)(F)C(F)(F)C(F)(F)C(F)(F)C(F)(F)C(F)(F)C(F)(F)C(F)(F)F | – | 20.7 µM (active) and 30 µM (active) and 30.1 µM (active)

molecular target: Tyrosine-protein phosphatase non-receptor type 13 (Homo sapiens) (UniProt Q12923); assay: NVS_ENZ_hPTPN13: NovaScreen (NVS) Enzymatic Assay for human Protein Tyrosine Phosphatase Non-receptor Type 13 (PTPN13) (AID 2283205)
Summary of the method: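 Screened first at a single 25 uM in duplicate; compounds passing the threshold (e.g. 30% inhibition) were rerun in concentration series, top 50 uM. Recombinant enzyme, fluorescent substrate, mobility-shift separation, 0.5 h read. Data fitted as inhibition relative to DMSO.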

Chain of Tyrosine-protein phosphatase non-receptor type 13 (Homo sapiens) (Q12923 whole entry, looked up): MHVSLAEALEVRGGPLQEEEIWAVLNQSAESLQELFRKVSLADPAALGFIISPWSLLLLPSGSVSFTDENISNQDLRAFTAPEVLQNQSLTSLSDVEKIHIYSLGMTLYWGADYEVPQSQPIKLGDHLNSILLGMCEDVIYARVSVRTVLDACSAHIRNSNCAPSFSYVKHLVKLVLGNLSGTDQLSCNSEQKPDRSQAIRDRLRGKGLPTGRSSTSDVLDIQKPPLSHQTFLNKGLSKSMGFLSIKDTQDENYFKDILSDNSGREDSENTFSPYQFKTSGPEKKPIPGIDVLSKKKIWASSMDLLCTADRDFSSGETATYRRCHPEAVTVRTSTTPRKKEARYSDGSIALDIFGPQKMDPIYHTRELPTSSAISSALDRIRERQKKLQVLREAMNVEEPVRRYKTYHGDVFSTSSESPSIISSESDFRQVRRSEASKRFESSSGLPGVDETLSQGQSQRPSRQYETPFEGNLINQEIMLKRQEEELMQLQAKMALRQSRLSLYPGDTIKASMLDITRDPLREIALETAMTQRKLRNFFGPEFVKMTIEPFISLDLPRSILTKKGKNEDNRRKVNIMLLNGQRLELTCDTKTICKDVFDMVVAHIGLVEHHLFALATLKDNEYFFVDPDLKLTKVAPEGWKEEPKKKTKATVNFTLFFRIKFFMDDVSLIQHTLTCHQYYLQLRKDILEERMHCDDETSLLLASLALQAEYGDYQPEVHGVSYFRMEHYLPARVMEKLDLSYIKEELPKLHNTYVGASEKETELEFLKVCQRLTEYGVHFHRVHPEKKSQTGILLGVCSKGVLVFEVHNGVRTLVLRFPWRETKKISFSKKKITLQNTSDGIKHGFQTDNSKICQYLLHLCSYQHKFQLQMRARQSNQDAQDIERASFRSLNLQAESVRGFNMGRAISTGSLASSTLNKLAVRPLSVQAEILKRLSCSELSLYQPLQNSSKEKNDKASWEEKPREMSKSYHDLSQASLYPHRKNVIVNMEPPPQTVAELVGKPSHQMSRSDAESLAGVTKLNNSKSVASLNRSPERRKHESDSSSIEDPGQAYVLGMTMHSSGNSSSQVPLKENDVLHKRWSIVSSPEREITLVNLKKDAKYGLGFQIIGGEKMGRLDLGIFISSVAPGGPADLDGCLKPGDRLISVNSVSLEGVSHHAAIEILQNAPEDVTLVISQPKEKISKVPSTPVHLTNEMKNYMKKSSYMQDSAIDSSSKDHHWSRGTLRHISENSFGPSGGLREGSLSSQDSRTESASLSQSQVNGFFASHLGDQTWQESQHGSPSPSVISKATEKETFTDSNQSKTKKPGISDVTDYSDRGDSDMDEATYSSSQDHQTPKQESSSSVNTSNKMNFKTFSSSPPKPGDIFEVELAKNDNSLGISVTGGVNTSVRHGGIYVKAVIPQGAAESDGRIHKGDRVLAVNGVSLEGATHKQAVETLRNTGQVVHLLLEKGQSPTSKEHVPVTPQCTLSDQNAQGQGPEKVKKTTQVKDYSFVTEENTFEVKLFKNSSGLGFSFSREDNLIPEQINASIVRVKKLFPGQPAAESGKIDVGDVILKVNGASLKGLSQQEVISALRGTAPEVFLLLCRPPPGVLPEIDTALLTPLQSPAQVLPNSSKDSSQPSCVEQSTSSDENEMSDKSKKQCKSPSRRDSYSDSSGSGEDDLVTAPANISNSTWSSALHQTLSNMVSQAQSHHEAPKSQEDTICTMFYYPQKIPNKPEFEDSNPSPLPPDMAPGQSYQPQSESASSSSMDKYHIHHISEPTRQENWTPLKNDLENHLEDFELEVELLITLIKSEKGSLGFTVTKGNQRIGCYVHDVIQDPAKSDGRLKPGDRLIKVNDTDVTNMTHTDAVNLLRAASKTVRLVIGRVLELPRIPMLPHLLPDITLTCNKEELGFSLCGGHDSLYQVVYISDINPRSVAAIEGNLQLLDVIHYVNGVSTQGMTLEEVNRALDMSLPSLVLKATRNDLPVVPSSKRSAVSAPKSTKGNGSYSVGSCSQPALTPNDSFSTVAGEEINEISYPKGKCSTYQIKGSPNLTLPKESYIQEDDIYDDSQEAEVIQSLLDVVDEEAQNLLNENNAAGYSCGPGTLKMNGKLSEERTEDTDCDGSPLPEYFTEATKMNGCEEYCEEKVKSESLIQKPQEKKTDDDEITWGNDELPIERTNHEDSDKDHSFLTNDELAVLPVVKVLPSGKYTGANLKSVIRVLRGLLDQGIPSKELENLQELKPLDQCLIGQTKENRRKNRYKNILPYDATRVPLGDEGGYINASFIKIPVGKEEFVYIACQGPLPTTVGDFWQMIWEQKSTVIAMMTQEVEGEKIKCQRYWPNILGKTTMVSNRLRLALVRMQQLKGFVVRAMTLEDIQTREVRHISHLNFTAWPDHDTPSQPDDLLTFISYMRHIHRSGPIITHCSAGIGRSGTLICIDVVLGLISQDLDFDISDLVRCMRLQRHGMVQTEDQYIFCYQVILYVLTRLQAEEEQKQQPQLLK

Row | Structure (SMILES) | outcome | AC50
12 | COC(=O)c1ccccc1S(=O)(=O)NC(=O)N(C)c1nc(C)nc(OC)n1 | inactive | –
13 | O=C(O)C(F)(F)C(F)(F)C(F)(F)C(F)(F)C(F)(F)C(F)(F)C(F)(F)F | inactive | –
14 | CC(C)(C)C(O)C(Oc1ccc(Cl)cc1)n1cncn1 (stereo not given) | inactive | –
15 | O=S(=O)(O)C(F)(F)C(F)(F)C(F)(F)C(F)(F)C(F)(F)C(F)(F)C(F)(F)C(F)(F)F | – | 10.5 µM (active) and 36.6 µM (active)
